Screening data from PubChem BioAssay.
Sampled rows, rich in hits. Any-hit rate of the full collection: about 7.6%.
KB-V1 MDR tox: qHTS assay for MDR1-selective chemotherapeutics: Primary screen using the drug-selected MDR subline cells KB-V1. KB-V1 MDR cells viability, CellTiter-Glo, 72 h. Potency, µM (doses to about 46.1 µM), most hits filed as cytotoxic. hit rate 3.4% among 400,000; further: potency means the concentration at half of the fitted maximal effect; on the % scale 0 is the no-effect control and ±100 the full control effect; nearly all actives have a fitted effect of over 60% in size
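KB-V1 cells (P-gp-expressing MDR subline of KB-3-1) in phenol-red-free DMEM with 10% FBS were exposed to library compounds over a concentration series for 72 h at 37 degrees C. Viability read by CellTiter-Glo luminescence; concentration-effect curves fitted after normalization.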
MCF10A rereplic: A quantitative high throughput screen for small molecules that induce DNA re-replication in MCF 10a normal breast cells; hit rate 2.9% among 350,000; MCF 10A DNA re-replication, Hoechst nuclear intensity, 48 h; Potency, µM (titrated, usually from 46.1 µM), for inactives: at the highest dose activity, positive = re-replication, hits mostly activators; further: potency means the concentration at half of the fitted maximal effect; % of control where 0% means no effect; nearly all actives have a fitted effect of over 50% in size
KB-3-1 cytotox: qHTS assay for MDR1-selective chemotherapeutics: Primary screen using the parental adenocarcinoma cell KB-3-1; Potency, µM (highest dose often 46.1 µM), most hits filed as cytotoxic; hit rate 1.4% among 400,000; AID 1347075, 2019; KB-3-1 viability, CellTiter-Glo ATP luminescence, 72 h; further: potency means the concentration at half of the fitted maximal effect; on the % scale 0 is the no-effect control and ±100 the full control effect; nearly all actives have a fitted effect of over 60% in size
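KB-3-1 parental drug-naive adenocarcinoma cells in DMEM/10% FBS, incubated 72 h at 37 C with pin-transferred compounds across a concentration series. Viability by CellTiter-Glo luminescence; concentration-response curves fitted after normalization.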
KCNH2 3.1 block: qHTS for Inhibitors of KCHN2 3.1: Mutant qHTS. U2OS KCNH2 3.1, thallium flux FluxOr; hits give low values. activity change, % (tested at about 1.8 µM). hit rate 0.95% among 340,000. AID 720553, 2013;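 active means maximum activity change below -70%; inconclusive means maximum activity change from -70% to -50%; inactive means maximum activity change above -50%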;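 further: thallium influx rate constant from kinetic fluorescence after stimulation buffer; on the % scale 0 is the no-effect control and ±100 the full control effect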
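Kinetic fluorescence (2 min after stimulation buffer) measures Tl+ influx through KCNH2 3.1 expressed by viral transduction in U2OS cells; the rate constant is normalized against DMSO controls serving as positive and negative references.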
hERG WT inh: qHTS for Inhibitors of KCHN2 3.1: Wildtype qHTS | activity change, % at 1.84 µM | Voltage-gated inwardly rectifying potassium channel KCNH2 (Homo sapiens), Q12809 | hit rate 0.37% among 340,000 | U2OS, BacMam KCNH2, thallium flux FluxOr; hits give low values;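 active means maximum activity change below -70%; inconclusive means maximum activity change between -70% and -50%; inactive means maximum activity change above -50%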; further: on the % scale 0 is the no-effect control and ±100 the full control effect
Target sequence (Q12809 whole entry, looked up): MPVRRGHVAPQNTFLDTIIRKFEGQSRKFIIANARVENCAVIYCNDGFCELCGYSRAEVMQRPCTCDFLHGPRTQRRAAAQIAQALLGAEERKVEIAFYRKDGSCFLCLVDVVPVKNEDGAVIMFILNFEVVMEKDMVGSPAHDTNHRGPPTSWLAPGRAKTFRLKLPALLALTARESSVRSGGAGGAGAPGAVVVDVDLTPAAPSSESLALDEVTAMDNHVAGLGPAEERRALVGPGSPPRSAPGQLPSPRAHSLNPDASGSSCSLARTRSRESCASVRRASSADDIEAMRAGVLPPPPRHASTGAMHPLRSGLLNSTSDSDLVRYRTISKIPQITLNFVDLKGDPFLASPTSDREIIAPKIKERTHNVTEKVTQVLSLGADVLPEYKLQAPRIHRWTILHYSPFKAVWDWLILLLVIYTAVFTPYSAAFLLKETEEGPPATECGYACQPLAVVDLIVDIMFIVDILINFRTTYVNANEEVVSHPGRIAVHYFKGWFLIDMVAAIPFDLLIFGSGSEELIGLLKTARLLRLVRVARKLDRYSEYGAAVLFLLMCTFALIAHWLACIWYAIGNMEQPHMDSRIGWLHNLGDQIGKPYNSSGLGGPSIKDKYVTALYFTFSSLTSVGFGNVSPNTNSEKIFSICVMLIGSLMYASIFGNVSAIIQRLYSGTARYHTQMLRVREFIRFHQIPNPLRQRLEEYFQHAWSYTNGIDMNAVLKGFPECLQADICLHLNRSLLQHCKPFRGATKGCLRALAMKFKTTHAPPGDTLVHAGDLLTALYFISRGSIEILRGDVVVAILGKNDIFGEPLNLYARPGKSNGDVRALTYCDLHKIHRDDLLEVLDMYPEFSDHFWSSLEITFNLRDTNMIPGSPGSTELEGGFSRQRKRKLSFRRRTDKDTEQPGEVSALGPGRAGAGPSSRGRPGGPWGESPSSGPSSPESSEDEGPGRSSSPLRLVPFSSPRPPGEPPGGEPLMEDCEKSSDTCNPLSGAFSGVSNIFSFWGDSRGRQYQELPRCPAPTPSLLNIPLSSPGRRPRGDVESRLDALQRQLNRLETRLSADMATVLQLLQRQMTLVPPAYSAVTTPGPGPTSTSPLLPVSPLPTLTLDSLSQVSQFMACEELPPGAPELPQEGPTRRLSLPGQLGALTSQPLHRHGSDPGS
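U2OS cells transduced with wild-type KCNH2 virus are loaded with FluxOr dye for 45 min, and thallium flux is measured in kinetic reads before and after stimulation buffer. Rate constants are normalized to DMSO controls.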
SW480 rereplic: A quantitative high throughput screen for small molecules that induce DNA re-replication in SW480 colon adenocarcinoma cells | SW480 DNA re-replication, Hoechst DNA content imaging, 48 h | Potency, µM (series often up to 46.1 µM), without a hit: at the top dose re-replication activation, usual class: activators | hit rate 1.8% among 340,000 | AID 624297, 2012; further: potency means the concentration at half of the fitted maximal effect; % of control where 0% means no effect; nearly all actives have a fitted effect of over 55% in size
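Treated cells incubate 48 hr (37 C, 5% CO2), are stained 40 min with Hoechst, and nuclear fluorescence is enumerated; a rise in nuclei with high DNA signal marks re-replication.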
Numbers without * were called inactive; i = inactive; ? = inconclusive; nt = not tested or not shown; [ ] = dose if it differs, or a comment. Unless noted, the call rests on the fitted dose curve; in most records, active means well fitted curve in the direction sought with a large enough effect; inconclusive means small, poorly fitted or top-dose-only effect, or another doubt; inactive means no such curve, though single readings can be large; an effect the other way counts as inactive or inconclusive.

SMILES	KB-V1 MDR tox	MCF10A rereplic	KB-3-1 cytotox	KCNH2 3.1 block	hERG WT inh	SW480 rereplic
CC1CN(C(=O)CSc2nnc3c(Cl)cc(Cl)cn23)CC(C)O1 (stereo not drawn)	i	-19%	i	8	3	0%
CC(C)CNC(=O)CCCc1c[nH]c2ccccc12	i	-2%	i	-12	-70*	9%
Cc1cccn2cc(COc3ccc(-c4ccccc4)cc3)nc12	?	16µM*	i	-101*	4	-9%
O=C(CN1CCC(n2nnc3cc(F)ccc32)CC1)NC1CC1	?	1%	i	-8	-2	-4%
C=CCn1c(=O)[nH]c2cc(C(=O)N3CCN(c4ccc(C(C)=O)cc4)CC3)ccc2c1=O	i	9%	i	8	-8	5%
COc1ccc(C(C(=O)NC2CCCC2)N(C(=O)c2snc(-c3ccc(F)cc3)c2N)c2ccc(OC)cc2)cc1 (stereo not drawn)	i	9%	i	0	-4	1%
CCCc1ccc(S(=O)(=O)N2CCN(C(C)C(=O)NC3CCCC3)CC2)cc1 (stereo not drawn)	i	7%	i	-12	48	-3%
COc1cccc(/C=N/n2c(=O)[nH]c3ccccc32)c1OC	i	12%	i	-1	-12	4.1µM*
O=C(Nc1ccc(Oc2cccnc2)cc1)c1ccccc1Cl	i	3%	i	12	i	12%
CCn1c(CN2CCCCC2)nc2cc(NC(=O)c3ccc([N+](=O)[O-])cc3)ccc21	6.5µM*	nt	i	nt	nt	nt
CN1C(=O)/C(=C\c2ccccc2OCc2ccccc2)SC1=S	i	1%	i	-7	4	-2%
COc1ccc(OCC(=O)NNc2c3ccccc3nc3ccccc23)cc1	4.6µM*	?	?	1	2	-3%
COc1ccc(S(=O)(=O)NCCC(=O)NCc2ccc(F)cc2)cc1	i	11%	i	-80*	45	-7%
CN(C)c1ccc(/C=C2\Cc3ccccc3C2=O)cc1	i	nt	i	nt	nt	nt
CCOC(=O)c1c[nH]c2cc(OCC(C)C)c(OCC(C)C)cc2c1=O	nt	-1%	nt	nt	nt	-3%
O=C(Nc1cnn(Cc2ccc(F)cc2)c1)c1cnccn1	i	?	i	-1	5	-5%
CCCCOC(=O)c1ccc(NC(=O)c2ccc3c(c2)CCN3S(C)(=O)=O)cc1	i	nt	i	nt	nt	nt
COc1ccc(Cl)cc1NC(=S)Nc1ccccc1C	i	13%	i	9	1	-7%
O=S(=O)(c1ccc(Br)cc1)c1cnc2ccccc2n1	i	?	i	nt	-5	18µM*
COc1ccc(/C=N/N(C)C2=NS(=O)(=O)c3ccccc32)cc1	i	4%	i	-17	-2	0%
COc1ccc(Nc2nnc(SCC(=O)NC(=O)Nc3ccc4c(c3)OCCO4)s2)cc1	i	13µM*	i	-1	-9	10µM*
O=C(c1ccco1)N1CCCC(c2nc(-c3ccc(S(=O)(=O)NCc4ccccc4)cc3)no2)C1 (stereo not drawn)	i	18µM*	i	-11	12	10%
COc1ccc(OC)c(/C=N/NC(=O)c2[nH]ncc2Br)c1	i	3%	i	-1	-9	-5%
CN(C)CC(=O)N1c2ccccc2CCc2ccc(NC(=O)c3ccc(N)cc3)cc21	i	-3%	i	-11	10	-3%
CCOCc1nnc(NC(=O)C2CCN(C(=O)C3CC(=O)N(c4ccc(C)cc4)C3)CC2)s1 (stereo not drawn)	i	-2%	i	5	-4	-19%
SMILES	KB-V1 MDR tox	MCF10A rereplic	KB-3-1 cytotox	KCNH2 3.1 block	hERG WT inh	SW480 rereplic
COc1cccc(C2=NOC(C(=O)NCc3ccco3)C2)c1 (stereo not drawn)	21µM*	4.1µM*	23µM*	17	-4	?
CCN=c1scc(C)n1/N=C/c1cc(Br)c(O)c(OC)c1	i	21µM*	i	-15	1	7%
CCOC(=O)[C@]12CCC=C1N(Cc1cccc3ccccc13)C(=O)[C@H](CC(=O)NCc1ccc(OC)c(OC)c1)C2	?	nt	6.5µM*	nt	nt	nt
O=C(c1ccccc1)C(CCC(CN1CCOCC1)C(=O)c1ccccc1)CN1CCOCC1 (stereo not drawn)	5.8µM*	4.6µM*	5.8µM*	-9	3	?
N#CN=CN1CC=C(c2ccc(Cl)cc2)CC1	2.3µM*	nt	9.2µM*	-1	0	nt
CCOc1ccc(CN2CCC(n3nccc3NC(=O)CCCc3ccccc3)CC2)cc1	i	-13%	i	4	-132*	-3%
O=[N+]([O-])c1ccc(Sc2nnnn2-c2ccccc2)nc1	?	3.7µM*	?	5	-17	6.5µM*
CN=c1sc2ccccc2n1CC(O)COc1ccccc1 (stereo not drawn)	15µM*	20%	i	-16	4	3%
CCSc1ncc(CO)c(N)n1	?	3%	i	18	-12	0%
COc1ccc2c(CC(=O)NCc3ccc4c(c3)OCO4)coc2c1	?	?	i	17	-9	3%
O=C(CN1CSCC1=O)N1CCN(S(=O)(=O)c2cccc(F)c2)CC1	?	2%	i	6	1	-14%
O=C(CSc1ncn[nH]1)Nc1ccccc1-c1ccccc1	?	256%[0.0737 µM]	i	2	16	-14%
O=C1CC(Sc2nnnn2-c2ccccc2)C(=O)N1c1cccc(Cl)c1 (stereo not drawn)	i	?	?	4	14	?
COc1cc(C)c(S(=O)(=O)N2CCOCC2)cc1C	i	3.3µM*	i	-14	-1	8.2µM*
Cc1ccccc1-c1noc(-c2ccc(NCc3cccnc3)c([N+](=O)[O-])c2)n1	i	nt	i	nt	nt	nt
COc1ccccc1NC(=O)C(C)OC(=O)C1CCN(S(=O)(=O)c2ccc(C)c(C)c2)CC1 (stereo not drawn)	7.3µM*	15%	i	0	1	-2%
CCOc1ccc(C2=Nn3c(nnc3-c3ccccc3)SC2)cc1Cl	i	1%	i	-203*	-2	-3%
CCOc1ccc(NC(=O)N2CC=C(c3c[nH]c4ccccc34)CC2)cc1	?	nt	23µM*	nt	nt	nt
O=C(O)c1ccccc1SC1=NS(=O)(=O)c2ccccc21	?	nt	i	nt	nt	nt
N#Cc1c(N2CCOCC2)nc(-c2ccco2)c2c1CCCC2	i	?	i	7	-3	?
Cc1cc(N2CCN(c3nc(-c4ccccc4)cs3)CC2)c2ccccc2n1	?	4%	?	-79*	-35	16%
COc1ccc(CN2CCN(Cc3cc4ccccc4o3)CC2CCO)cc1C (stereo not drawn)	i	?	i	-71*	-5	-1%
